Experimental data: PubChem BioAssay (NCI)
This is part of a sample that, as a whole, favours compounds with a hit. Of some 79,000 tested, about 15% had one in any assay. Activity calls are given as the source filed them. No stated cut-off is given here; in the data, active means growth inhibition above about 70%; inactive means the rest.

Key:
[1] = NCI Yeast Anticancer Drug Screen. Data for the wt1 strain (AID 149);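 further: 0% = growth of vehicle-treated wt1 cultures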; details: S. cerevisiae wt1 strain (SPY 50644) growth inhibition, hits give high values
Method in brief: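 The wt1 strain was treated with compounds, and growth was compared with vehicle-treated cultures to give inhibition.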

[2] = NCI Yeast Anticancer Drug Screen. Data for the rad50EPP+ strain (AID 151);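 further: 0% = growth of vehicle-treated control cultures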; details: S. cerevisiae rad50 mutant strain, hits give high values
Method in brief: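 Read-out is yeast growth inhibition relative to vehicle; cells used were the rad50EPP+ strain.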

[3] = NCI Yeast Anticancer Drug Screen. Data for the mgt1 strain (AID 153); details: S. cerevisiae mgt1 mutant growth inhibition, hits give high values
Method in brief: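 Measured: inhibition of mgt1 yeast growth by compound, normalized to vehicle-treated cultures.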

[4] = NCI Yeast Anticancer Drug Screen. Data for the rad50 strain (AID 155);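 further: 0% = growth of vehicle-only cultures of the same strain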; details: S. cerevisiae rad50 strain growth inhibition, hits give high values
Method in brief: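 Cells are treated with compound, grown, and their growth is then scored against vehicle-only cultures of the same repair-deficient yeast strain.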

[5] = NCI Yeast Anticancer Drug Screen. Data for the mec2-1 strain (AID 157); details: S. cerevisiae mec2-1 strain, hits give high values
Method in brief: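 Using mec2-1 yeast: add compound, measure growth, express inhibition versus vehicle-treated cultures.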

[6] = NCI Yeast Anticancer Drug Screen. Data for the rad14 strain (AID 159);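 further: 0% = growth of vehicle-treated control cultures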; details: S. cerevisiae rad14 strain growth inhibition, hits give high values
Method in brief: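 Readout: yeast growth inhibition, referenced to vehicle-only cultures. Strain bears a defined alteration in DNA damage repair.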

[7] = NCI Yeast Anticancer Drug Screen. Data for the sgs1 mgt1 strain (AID 161);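 further: 0% = growth of cultures given vehicle only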; details: S. cerevisiae sgs1 mgt1 strain, hits give high values
Method in brief: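 Growth of a repair-deficient yeast mutant was monitored after compound treatment and expressed as inhibition relative to vehicle-treated cultures.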

[8] = NCI Yeast Anticancer Drug Screen. Data for the CLN2oe strain (AID 163);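 further: 0% = growth of vehicle-only control cultures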; details: S. cerevisiae CLN2oe strain, hits give high values
Method in brief: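 Whole-cell yeast growth assay. A strain engineered for altered cell-cycle control received compound, and inhibition relative to vehicle-treated cultures was recorded.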

[9] = NCI Yeast Anticancer Drug Screen. Data for the cln2 rad14 strain (AID 165);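 further: 0% = growth equal to vehicle treated cultures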; details: S. cerevisiae cln2 rad14 strain, hits give high values
Method in brief: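 Yeast strain cln2 rad14, bearing defects in cell cycle control and DNA repair, serves as the test system; values reflect growth inhibition compared with vehicle.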

[10] = NCI Yeast Anticancer Drug Screen. Data for the wt2 strain (AID 169);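 further: 0% = growth of vehicle-treated yeast cultures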; details: S. cerevisiae wt2 strain growth inhibition, hits give high values
Method in brief: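 Treated yeast vs. vehicle-treated yeast: growth inhibition determined.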

[11] = NCI Yeast Anticancer Drug Screen. Data for the mlh1 strain (AID 171);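 further: 0% = growth of vehicle-treated control cultures of the same strain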; details: S. cerevisiae mlh1 strain growth inhibition, hits give high values
Method in brief: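 A yeast strain with a defined genetic lesion serves as the test organism. Cultures receive compound or vehicle, and growth is measured.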

[12] = NCI Yeast Anticancer Drug Screen. Data for the sgs1 strain (AID 173);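 further: 0% = growth of vehicle-only control cultures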; details: S. cerevisiae sgs1 mutant, hits give high values
Method in brief: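 A genetically defined yeast mutant is incubated with the test compound, and its growth is compared to that of the same strain given vehicle.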

[13] = NCI Yeast Anticancer Drug Screen. Data for the mlh1 rad18 strain (AID 175); details: S. cerevisiae mlh1 rad18 strain growth inhibition, hits give high values
Method in brief: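 Steps: expose repair-defective yeast to compound; measure growth; express inhibition against vehicle-treated controls.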

[14] = NCI Yeast Anticancer Drug Screen. Data for the rad18 strain (AID 177); details: S. cerevisiae rad18 mutant growth inhibition, hits give high values
Method in brief: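 Measured value is growth inhibition of a yeast strain bearing a DNA repair alteration, referenced to vehicle-treated cells.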

[15] = NCI Yeast Anticancer Drug Screen. Data for the bub3 strain (AID 167); details: S. cerevisiae bub3 mutant strain, hits give high values
Method in brief: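 Part of a panel of yeast mutants defective in DNA damage repair or cell cycle regulation. Each strain is grown with compound, and inhibition is calculated relative to solvent-treated cultures.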

[16] = at 5.0 µM (retest, dose inferred, filed as 0.5)
[17] = at 50.0 µM (retest, dose inferred, filed as 5.0)

Measured: growth inhibition

CCN(CC)c1cccc(Nc2nc3ccccc3s2)c1
inactive: [1]; at 1.2 µM 8% | [1]; at 3.7 µM 10% | [1]; at 11.0 µM 6% | [1]; at 33.0 µM 7% | [1]; at 100.0 µM 5% | [2]; at 1.2 µM -9% | [2]; at 3.7 µM 0% | [2]; at 11.0 µM -2% | [2]; at 33.0 µM 1% | [2]; at 100.0 µM 19% | [3]; at 1.2 µM 6% | [3]; at 3.7 µM 6% | [3]; at 11.0 µM 5% | [3]; at 33.0 µM 7% | [3]; at 100.0 µM 7% | [4]; at 1.2 µM 8% | [4]; at 3.7 µM 9% | [4]; [16] -4% | [4]; at 11.0 µM 5% | [4]; at 33.0 µM 7% | [4]; [17] 2% | [4]; at 50.0 µM 1.6% | [4]; at 100.0 µM 7% | [5]; at 1.2 µM 13% | [5]; at 3.7 µM 14% | [5]; [16] -5% | [5]; at 11.0 µM 15% | [5]; at 33.0 µM 16% | [5]; [17] 1% | [5]; at 50.0 µM 7.7% | [5]; at 100.0 µM 8% | [6]; at 1.2 µM 7% | [6]; at 3.7 µM 7% | [6]; at 11.0 µM 7% | [6]; at 33.0 µM 7% | [6]; at 100.0 µM 7% | [7]; [16] 3% | [7]; [17] 21% | [7]; at 50.0 µM 17.4% | [8]; at 1.2 µM -3% | [8]; at 3.7 µM 1% | [8]; at 11.0 µM -1% | [8]; at 33.0 µM -4% | [8]; at 100.0 µM -10% | [9]; [16] -9% | [9]; [17] -1% | [9]; at 50.0 µM -7.1% | [10]; at 1.2 µM -1% | [10]; at 3.7 µM -1% | [10]; at 11.0 µM -1% | [10]; at 33.0 µM -2% | [10]; at 100.0 µM -3% | [11]; at 1.2 µM 10% | [11]; at 3.7 µM 9% | [11]; at 11.0 µM 10% | [11]; at 33.0 µM 9% | [11]; at 100.0 µM 8% | [12]; at 1.2 µM 8% | [12]; at 3.7 µM 7% | [12]; at 11.0 µM 7% | [12]; at 33.0 µM 7% | [12]; at 100.0 µM 5% | [13]; [16] 4% | [13]; [17] 20% | [13]; at 50.0 µM 25.1% | [14]; at 1.2 µM 7% | [14]; at 3.7 µM 7% | [14]; at 11.0 µM 6% | [14]; at 33.0 µM 3% | [14]; at 100.0 µM 1%

CCc1nc2ccc(N=Nc3c(O)ccc4ccccc34)cc2[nH]1
active: [1]; at 100.0 µM 96% | [2]; at 100.0 µM 93% | [3]; at 100.0 µM 96% | [4]; at 50.0 µM 89% | [4]; at 100.0 µM 95% | [5]; at 50.0 µM 93.2% | [5]; at 100.0 µM 93% | [6]; at 100.0 µM 93% | [7]; at 50.0 µM 92.5% | [8]; at 100.0 µM 95% | [15]; [17] 92% | [15]; at 50.0 µM 92.2% | [15]; at 100.0 µM 95% | [10]; at 100.0 µM 96% | [11]; at 100.0 µM 95% | [12]; at 100.0 µM 95% | [13]; at 50.0 µM 90.1% | [14]; at 100.0 µM 95%
inactive: [1]; at 1.2 µM 14% | [1]; at 3.7 µM 10% | [1]; at 11.0 µM 19% | [1]; at 33.0 µM 30% | [2]; at 1.2 µM -5% | [2]; at 3.7 µM 4% | [2]; at 11.0 µM 23% | [2]; at 33.0 µM 63% | [3]; at 1.2 µM 0% | [3]; at 3.7 µM -10% | [3]; at 11.0 µM -6% | [3]; at 33.0 µM -2% | [4]; at 1.2 µM 6% | [4]; at 3.7 µM 6% | [4]; [16] -23% | [4]; at 11.0 µM 8% | [4]; at 33.0 µM 34% | [4]; [17] 25% | [5]; at 1.2 µM 0% | [5]; at 3.7 µM 7% | [5]; [16] -49% | [5]; at 11.0 µM 10% | [5]; at 33.0 µM 21% | [5]; [17] 65% | [6]; at 1.2 µM -15% | [6]; at 3.7 µM -29% | [6]; at 11.0 µM -20% | [6]; at 33.0 µM 32% | [7]; [16] -4% | [7]; [17] 21% | [8]; at 1.2 µM 2% | [8]; at 3.7 µM 1% | [8]; at 11.0 µM -5% | [8]; at 33.0 µM 9% | [15]; at 1.2 µM -3% | [15]; at 3.7 µM -11% | [15]; [16] -9% | [15]; at 11.0 µM -18% | [15]; at 33.0 µM 13% | [10]; at 1.2 µM -13% | [10]; at 3.7 µM 12% | [10]; at 11.0 µM -5% | [10]; at 33.0 µM 12% | [11]; at 1.2 µM -15% | [11]; at 3.7 µM -10% | [11]; at 11.0 µM -18% | [11]; at 33.0 µM 17% | [12]; at 1.2 µM 1% | [12]; at 3.7 µM 17% | [12]; at 11.0 µM 24% | [12]; at 33.0 µM 57% | [13]; [16] -22% | [13]; [17] 46% | [14]; at 1.2 µM -8% | [14]; at 3.7 µM -10% | [14]; at 11.0 µM 1% | [14]; at 33.0 µM 21%
